Source: PubChem BioAssay AID1159580 (chemical genetic matrix, 2015)
The campaign covered roughly 5,500 compounds. About 2,000 (36%) were called active. Roughly 18% stayed inconclusive and do not appear here. No stated cut-off is given here; in the data, active means normalized growth mostly below about 0.91 (no sharp cut-off); inconclusive means no clear call, values can overlap the other calls; inactive means mostly above about 0.92. The list shows a part of the results.

Assay: chemical genetic growth profiling, strain panel (AID 1159580);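 further: tested at 20 µM; growth read once vehicle control cultures reached saturation at 30 °C; 1 = growth at the plate median or of vehicle wells; lower values mean less growth of the strain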
Conditions: growth OD

Measured: normalized growth

COc1ccc(-c2coc3c(O)c(OC)ccc3c2=O)cc1
active: S. cerevisiae deletion strains, locus YNL071W, strain lat1, active compounds read low 0.571 | S. cerevisiae deletion strains, locus YNL298W, strain CLA4, active compounds read low 0.904 | S. cerevisiae deletion strains, locus YNL307C, strain MCK1, active compounds read low 0.595 | S. cerevisiae deletion strains, locus YNL322C, strain KRE1 (second series), active compounds read low 0.839 | S. cerevisiae deletion strains, locus YOL147C, strain pex11, active compounds read low 0.836 | S. cerevisiae deletion strains, locus YOR144C, strain elg1, active compounds read low 0.894 | S. cerevisiae deletion strains, locus YOR184W, strain ser1, active compounds read low 0.708 | S. cerevisiae deletion strains, locus YOR290C, strain snf2, active compounds read low 0.807 | S. cerevisiae deletion strains, locus YPL051W, strain arl3, active compounds read low 0.87 | S. cerevisiae deletion strains, locus YPL078C, strain atp4, active compounds read low 0.836 | S. cerevisiae deletion strains, locus YPR119W, strain clb2, active compounds read low 0.928 | S. cerevisiae deletion strains, locus YPR163C, strain tif3, active compounds read low 0.694 | S. cerevisiae deletion strains, strain wtn01, active compounds read low 0.846 | S. cerevisiae strains, strain wild type, active compounds read low 0.83
inactive: S. cerevisiae deletion strains, locus YNL067W, strain RPL9B, active compounds read low 0.959 | S. cerevisiae deletion strains, locus YNL128W, strain TEP1, active compounds read low 0.889 | S. cerevisiae deletion strains, locus YNL183C, strain NPR1, active compounds read low 0.952 | S. cerevisiae deletion strains, locus YNL209W, strain ssb2, active compounds read low 0.948 | S. cerevisiae deletion strains, locus YNL233W, strain BNI4, active compounds read low 0.879 | S. cerevisiae deletion strains, locus YNL248C, strain rpa49, active compounds read low 0.965 | S. cerevisiae deletion strains, locus YNL250W, strain rad50, active compounds read low 0.928 | S. cerevisiae deletion strains, locus YNL271C, strain bni1, active compounds read low 0.941 | S. cerevisiae deletion strains, locus YNL322C, strain KRE1, active compounds read low 0.939 | S. cerevisiae deletion strains, locus YNR049C, strain mso1, active compounds read low 0.995 | S. cerevisiae deletion strains, locus YNR052C, strain pop2, active compounds read low 0.925 | S. cerevisiae deletion strains, locus YOL012C, strain htz1 0.727 | S. cerevisiae deletion strains, locus YOR001W, strain rrp6, active compounds read low 0.974 | S. cerevisiae deletion strains, locus YOR061W, strain CKA2, active compounds read low 0.912 | S. cerevisiae deletion strains, locus YOR069W, strain VPS5, active compounds read low 0.941 | S. cerevisiae deletion strains, locus YOR070C, strain gyp1, active compounds read low 0.994 | S. cerevisiae deletion strains, locus YOR080W, strain dia2, active compounds read low 0.992 | S. cerevisiae deletion strains, locus YOR083W, strain WHI5, active compounds read low 0.902 | S. cerevisiae deletion strains, locus YOR106W, strain vam3, active compounds read low 0.882 | S. cerevisiae deletion strains, locus YOR136W, strain idh2, active compounds read low 0.927 | S. cerevisiae deletion strains, locus YOR231W, strain MKK1, active compounds read low 1.02 | S. cerevisiae deletion strains, locus YOR265W, strain rbl2, active compounds read low 0.984 | S. cerevisiae deletion strains, locus YOR270C, strain vph1, active compounds read low 0.888 | S. cerevisiae deletion strains, locus YOR316C, strain cot1, active compounds read low 0.943 | S. cerevisiae deletion strains, locus YPL106C, strain sse1, active compounds read low 0.903 | S. cerevisiae deletion strains, locus YPL240C, strain hsp82, active compounds read low 0.946 | S. cerevisiae deletion strains, locus YPL256C, strain CLN2, active compounds read low 0.989 | S. cerevisiae deletion strains, locus YPR141C, strain kar3, active compounds read low 0.932 | S. cerevisiae deletion strains, locus YPR167C, strain met16, active compounds read low 0.926
